The campaign covered roughly 220,000 compounds. About 770 (0.35%) were called active. No stated cut-off is given here; in the data, active means activation above about 11%; inactive means the rest. The entries come from a sample that favours actives as a whole.
These compounds were tested against Sphingosine 1-phosphate receptor 4 (Homo sapiens) (UniProt O95977) (assay: S1P4 receptor agonists, primary screen, cell-based (AID 1509;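 further: 0% = DMSO vehicle and 100% = reference agonist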)). Details: S1P4-expressing cell line, agonist reporter assay; at 4.98 µM; stronger effect = higher value.
Sphingosine 1-phosphate receptor 4 (Homo sapiens), sequence (O95977 whole entry, looked up): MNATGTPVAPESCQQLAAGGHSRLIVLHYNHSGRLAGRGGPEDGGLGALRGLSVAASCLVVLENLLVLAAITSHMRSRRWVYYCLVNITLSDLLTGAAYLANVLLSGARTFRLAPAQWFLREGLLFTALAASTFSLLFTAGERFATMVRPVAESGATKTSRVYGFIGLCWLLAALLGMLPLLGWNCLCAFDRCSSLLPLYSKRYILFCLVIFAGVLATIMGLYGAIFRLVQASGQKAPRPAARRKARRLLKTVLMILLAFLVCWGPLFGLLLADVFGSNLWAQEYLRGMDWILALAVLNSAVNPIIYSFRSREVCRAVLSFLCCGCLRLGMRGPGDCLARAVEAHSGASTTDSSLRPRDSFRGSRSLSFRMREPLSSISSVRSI
`CCOC(=O)NNC(=O)c1ccc(Cl)cc1` was tested, and the activation was -0.78% (inactive).
For `O=C(CSc1nnc(C2CC2)n1Cc1ccccc1)Nc1cccnc1Cl`, the activation was 0.19% (inactive).
`O=C(NC1CCCCC1)C1CCCN(S(=O)(=O)c2ccc(Br)s2)C1` (configuration not stated) was tested, and the activation was 1.69% (inactive).
`CC(C)C(c1nnnn1C(C)(C)C)N1CCN(Cc2cccnc2)CC1` (configuration not stated) was tested, and the activation was 12.3% (active).
`Cc1cc(C)c(C#N)c(SCC(=O)Nc2ccccc2)n1` was tested, and the activation was 2.39% (inactive).
For `CC(=O)Nc1ccc(Nc2c3ccccc3nc3ccccc23)cc1`, the activation was 4.18% (inactive).
`Cc1cc2c(cc1C)N(Cc1ccccc1)C1=NCCCN12` was tested, and the activation was -0.25% (inactive).
`CNC(=O)c1[nH]cnc1C(=O)N[C@@H](CC(C)C)C(=O)OC(C)(C)C` was tested, and the activation was 2.22% (inactive).
`CC(C)(C)C1CCC(C(=O)Nc2cccnc2)CC1` (configuration not stated) was tested, and the activation was -0.6% (inactive).
For `Cc1noc(C)c1COC(=O)c1cc2ccccc2cc1O`, the activation was -2.59% (inactive).
In the case of `COc1ccccc1CNC(=O)c1cc(=O)c2ccccc2o1`, the activation is reported as 0.7% (inactive).
With `Cc1cc(NC(=O)CSc2nnc(Nc3ccccc3F)s2)no1` the activation was 0.31% (inactive).
With `CN(C)S(=O)(=O)c1ccc(Cl)c(NC(=O)COC(=O)CC(NC(N)=O)c2ccc(Cl)cc2)c1` (configuration not stated) the activation was 1.79% (inactive).
`COC(=O)c1cc(C(=O)N(Cc2ccccc2)c2ccccn2)cc([N+](=O)[O-])c1` was tested, and the activation was 1.87% (inactive).
With `C=CCOc1c(CNn2cn[nH]c2=S)cccc1OC` the activation was 0.93% (inactive).
In the case of `CC(=O)Nc1ccc(S(=O)(=O)N2CCN(c3ccc([N+](=O)[O-])c(NCCN4CCOCC4)c3)CC2)cc1`, the activation is reported as 0.49% (inactive).
With `CCOC(=O)CC(NC(=O)C1c2ccccc2Oc2ccccc21)c1ccc(C)cc1` (configuration not stated) the activation was -0.87% (inactive).
In the case of `COc1ccc(C2CC(c3cccs3)=NN2c2ccc(F)cc2)cc1OC` (configuration not stated), the activation is reported as 19.4% (active).
For `COc1ccc(S(=O)(=O)N2CCN(C(=O)c3cc(C)oc3C)CC2)cc1`, the activation was 0.82% (inactive).
For `c1ccc2c(c1)OCCOCCOCCO2`, the activation was 0.22% (inactive).
For `CC(=O)c1c(N2CCN(c3ccc(F)cc3)CC2)nc(=S)n(-c2ccccc2)c1C`, the activation was 0.51% (inactive).
`O=C(c1cc(-c2cccs2)on1)N1CCCCC1` was tested, and the activation was 0.14% (inactive).
